Source: PubChem BioAssay (NCI)
Compounds without any hit were thinned out: in the full panel of roughly 83,000, 20% have a hit.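 Treatment: one concentration, 48 hours, 96-well format. Scoring: percent growth, with anything below 10 considered active.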 Active and inactive are the calls of the source.

Assays:
Experiment in all cases: NCI-60 one-dose screen, 48 h (100 = growth as untreated, 0 = no growth, -100 = all killed)
SR leukemia = settings: 10 µM
RPMI-8226 leukemia = settings: 10 µM
OVCAR-8 ovarian = settings: 10 µM
OVCAR-5 ovarian = settings: 10 µM
OVCAR-4 ovarian = settings: 10 µM
SK-OV-3 ovarian = settings: 10 µM
IGROV1 ovarian = settings: 10 µM
OVCAR-3 ovarian = settings: 10 µM
HS 578T breast = settings: 10 µM
T-47D breast = settings: 10 µM
BT-549 breast = settings: 10 µM
MDA-MB-435 melanoma = settings: 10 µM
SW-620 colon = settings: 10 µM
MCF7 breast = settings: 10 µM unless noted
HCT-116 colon = settings: 10 µM
HCC-2998 colon = settings: 10 µM
KM12 colon = settings: 10 µM
NCI/ADR-RES ovarian = settings: 10 µM

Measured: growth

[O-][N+](=Nc1cccc(Cl)c1)c1cccc(Cl)c1
inactive: SR leukemia 141% | RPMI-8226 leukemia 81.9% | OVCAR-8 ovarian 114% | OVCAR-5 ovarian 88.3% | OVCAR-4 ovarian 61.8% | SK-OV-3 ovarian 110% | IGROV1 ovarian 76.4% | OVCAR-3 ovarian 111% | HS 578T breast 112% | T-47D breast 30.2% | BT-549 breast 73.1% | MDA-MB-435 melanoma 102% | SW-620 colon 90.4% | MCF7 breast 27.6% | HCT-116 colon 90.6% | HCC-2998 colon 63.1% | KM12 colon 91.9%

COc1nc(N)nc2c1ncn2C1OC(CO)CC1O (configuration not stated)
inactive: SR leukemia 115% | RPMI-8226 leukemia 92% | OVCAR-8 ovarian 101% | OVCAR-5 ovarian 100% | OVCAR-4 ovarian 120% | SK-OV-3 ovarian 98.5% | IGROV1 ovarian 112% | OVCAR-3 ovarian 118% | HS 578T breast 117% | NCI/ADR-RES ovarian 107% | BT-549 breast 94.3% | MDA-MB-435 melanoma 105% | SW-620 colon 108% | MCF7 breast 100% | HCT-116 colon 98.8% | HCC-2998 colon 105% | KM12 colon 103%

CCOC(=O)Nc1nn[nH]n1
inactive: SR leukemia 103% | RPMI-8226 leukemia 106% | OVCAR-8 ovarian 111% | OVCAR-5 ovarian 92.3% | OVCAR-4 ovarian 111% | SK-OV-3 ovarian 116% | IGROV1 ovarian 110% | OVCAR-3 ovarian 103% | HS 578T breast 93.7% | T-47D breast 113% | BT-549 breast 106% | MDA-MB-435 melanoma 111% | SW-620 colon 90.2% | MCF7 breast 103% | HCT-116 colon 107% | KM12 colon 106%

CCOC(=O)C1=C(C)NC(=O)NC1c1cccs1 (configuration not stated)
inactive: SR leukemia 76.5% | RPMI-8226 leukemia 99.8% | OVCAR-8 ovarian 94.1% | OVCAR-5 ovarian 122% | OVCAR-4 ovarian 117% | SK-OV-3 ovarian 105% | IGROV1 ovarian 113% | OVCAR-3 ovarian 118% | HS 578T breast 99% | T-47D breast 102% | BT-549 breast 123% | MDA-MB-435 melanoma 125% | SW-620 colon 105% | MCF7 breast 101% | HCT-116 colon 116% | KM12 colon 109%

O=c1[nH]nc(SC2CCCCC2)c(=O)[nH]1
inactive: SR leukemia 97.6% | RPMI-8226 leukemia 102% | OVCAR-8 ovarian 101% | OVCAR-5 ovarian 99% | OVCAR-4 ovarian 98.9% | SK-OV-3 ovarian 93.2% | IGROV1 ovarian 101% | OVCAR-3 ovarian 96.2% | HS 578T breast 92% | NCI/ADR-RES ovarian 94.3% | T-47D breast 99.6% | MDA-MB-435 melanoma 105% | SW-620 colon 98.6% | MCF7 breast 97.5% | HCC-2998 colon 92% | KM12 colon 107%

CCn1c(=O)n(C)c2c(=O)n(C)c(=O)n(C)c21
inactive: SR leukemia 101% | RPMI-8226 leukemia 106% | OVCAR-8 ovarian 101% | OVCAR-5 ovarian 108% | OVCAR-4 ovarian 111% | SK-OV-3 ovarian 106% | IGROV1 ovarian 122% | HS 578T breast 110% | NCI/ADR-RES ovarian 105% | T-47D breast 98% | BT-549 breast 101% | MDA-MB-435 melanoma 98.6% | SW-620 colon 107% | MCF7 breast 103% | HCT-116 colon 109% | HCC-2998 colon 87.8%

C=CC[N+](C)(C)C
inactive: SR leukemia 90.8% | RPMI-8226 leukemia 101% | OVCAR-8 ovarian 106% | OVCAR-5 ovarian 102% | OVCAR-4 ovarian 109% | SK-OV-3 ovarian 108% | IGROV1 ovarian 99.7% | HS 578T breast 95.5% | NCI/ADR-RES ovarian 105% | T-47D breast 103% | BT-549 breast 114% | MDA-MB-435 melanoma 102% | SW-620 colon 107% | MCF7 breast 101% | HCT-116 colon 104% | HCC-2998 colon 103% | KM12 colon 114%

O=S(=O)(O)CC(O)CN1CCN(CCO)CC1 (configuration not stated)
inactive: SR leukemia 92.4% | RPMI-8226 leukemia 96.3% | OVCAR-8 ovarian 98.8% | OVCAR-5 ovarian 117% | OVCAR-4 ovarian 114% | SK-OV-3 ovarian 95.3% | IGROV1 ovarian 124% | OVCAR-3 ovarian 108% | HS 578T breast 104% | T-47D breast 108% | BT-549 breast 99.3% | MDA-MB-435 melanoma 113% | SW-620 colon 105% | MCF7 breast 96% | HCT-116 colon 101% | HCC-2998 colon 89.4%

O=C(NN=C1CCCCC1)C(=O)NN=C1CCCCC1
inactive: SR leukemia 83.7% | RPMI-8226 leukemia 99.6% | OVCAR-8 ovarian 100% | OVCAR-5 ovarian 105% | OVCAR-4 ovarian 115% | SK-OV-3 ovarian 101% | IGROV1 ovarian 127% | HS 578T breast 115% | NCI/ADR-RES ovarian 114% | T-47D breast 99.7% | BT-549 breast 100% | MDA-MB-435 melanoma 117% | SW-620 colon 117% | MCF7 breast 92.5% | HCT-116 colon 106% | HCC-2998 colon 113% | KM12 colon 105%

O=C(O)c1ccnc(Br)c1
inactive: SR leukemia 109% | RPMI-8226 leukemia 115% | OVCAR-8 ovarian 103% | OVCAR-5 ovarian 107% | OVCAR-4 ovarian 107% | SK-OV-3 ovarian 101% | IGROV1 ovarian 117% | HS 578T breast 107% | NCI/ADR-RES ovarian 111% | T-47D breast 96.9% | BT-549 breast 105% | MDA-MB-435 melanoma 104% | SW-620 colon 103% | MCF7 breast 91.7% | HCT-116 colon 103% | HCC-2998 colon 107% | KM12 colon 103%

CC(=O)OCC(=O)[C@@]1(O)CC[C@H]2[C@@H]3CC[C@@H]4C[C@H](O)CC[C@]4(C)[C@H]3C(=O)C[C@@]21C
inactive: SR leukemia 95.2% | RPMI-8226 leukemia 95.1% | OVCAR-8 ovarian 107% | OVCAR-5 ovarian 112% | OVCAR-4 ovarian 116% | SK-OV-3 ovarian 109% | IGROV1 ovarian 93.3% | HS 578T breast 100% | NCI/ADR-RES ovarian 110% | T-47D breast 108% | BT-549 breast 102% | MDA-MB-435 melanoma 103% | SW-620 colon 103% | MCF7 breast 108% | HCT-116 colon 99.9% | HCC-2998 colon 97.5% | KM12 colon 112%

CCCCNC1(C#N)CCN(Cc2ccccc2)CC1
inactive: SR leukemia 115% | RPMI-8226 leukemia 99.2% | OVCAR-8 ovarian 96.4% | OVCAR-5 ovarian 88.9% | OVCAR-4 ovarian 103% | SK-OV-3 ovarian 97.1% | IGROV1 ovarian 91.9% | OVCAR-3 ovarian 132% | HS 578T breast 101% | T-47D breast 17.8% | BT-549 breast 107% | MDA-MB-435 melanoma 97.5% | SW-620 colon 102% | MCF7 breast 102% | HCT-116 colon 98% | HCC-2998 colon 86.9% | KM12 colon 144%

Nc1ccc(N=Nc2ccc(S(=O)(=O)O)cc2)c2ccccc12
inactive: SR leukemia 96.9% | RPMI-8226 leukemia 98% | OVCAR-8 ovarian 103% | OVCAR-5 ovarian 106% | OVCAR-4 ovarian 103% | SK-OV-3 ovarian 72.2% | IGROV1 ovarian 94.1% | HS 578T breast 96.6% | NCI/ADR-RES ovarian 97.3% | T-47D breast 57.3% | BT-549 breast 102% | MDA-MB-435 melanoma 98.6% | SW-620 colon 88.7% | MCF7 breast 91.4% | HCT-116 colon 89% | HCC-2998 colon 88.3% | KM12 colon 99.2%

O=C(O)/C=C/c1ccc2c(c1)CCC2
inactive: SR leukemia 80.2% | RPMI-8226 leukemia 99.2% | OVCAR-8 ovarian 99.8% | OVCAR-5 ovarian 97.8% | OVCAR-4 ovarian 104% | SK-OV-3 ovarian 99.6% | IGROV1 ovarian 118% | OVCAR-3 ovarian 117% | NCI/ADR-RES ovarian 109% | T-47D breast 104% | BT-549 breast 100% | MDA-MB-435 melanoma 99.8% | SW-620 colon 106% | MCF7 breast 109% | HCT-116 colon 105% | HCC-2998 colon 108% | KM12 colon 106%

NC(CSC(c1ccccc1)(c1ccccc1)c1ccccc1)C(=O)O (configuration not stated)
inactive: SR leukemia 15.3% | OVCAR-8 ovarian 22.6% | OVCAR-5 ovarian 41.8% | OVCAR-4 ovarian 74.6% | SK-OV-3 ovarian 17% | IGROV1 ovarian 63.3% | OVCAR-3 ovarian 15.9% | NCI/ADR-RES ovarian 93% | T-47D breast 15.5% | BT-549 breast 47.4% | SW-620 colon 24.8% | HCT-116 colon 19.9% | HCC-2998 colon 15.9% | KM12 colon 22.5%
active: RPMI-8226 leukemia 4.13% | MDA-MB-435 melanoma -66.6% | MCF7 breast 2.58%

CC(C)CCCC(=O)O
inactive: SR leukemia 89.4% | RPMI-8226 leukemia 105% | OVCAR-8 ovarian 114% | OVCAR-5 ovarian 100% | OVCAR-4 ovarian 96.8% | SK-OV-3 ovarian 108% | OVCAR-3 ovarian 114% | HS 578T breast 103% | NCI/ADR-RES ovarian 109% | T-47D breast 104% | BT-549 breast 108% | MDA-MB-435 melanoma 105% | SW-620 colon 100% | MCF7 breast 96% | HCT-116 colon 107% | HCC-2998 colon 103% | KM12 colon 102%

O=C(/C(=N/O)c1ccccc1)c1ccccc1
inactive: SR leukemia 110% | RPMI-8226 leukemia 99.5% | OVCAR-8 ovarian 103% | OVCAR-5 ovarian 111% | OVCAR-4 ovarian 102% | SK-OV-3 ovarian 106% | OVCAR-3 ovarian 116% | HS 578T breast 101% | NCI/ADR-RES ovarian 113% | T-47D breast 90.2% | BT-549 breast 98% | MDA-MB-435 melanoma 108% | SW-620 colon 107% | MCF7 breast 87.9% | HCT-116 colon 98% | HCC-2998 colon 107% | KM12 colon 107%

Nc1ccccc1C(=O)Nc1ccc(Cl)cc1Cl
inactive: SR leukemia 50% | RPMI-8226 leukemia 63.9% | OVCAR-8 ovarian 83.1% | OVCAR-5 ovarian 100% | OVCAR-4 ovarian 87.5% | SK-OV-3 ovarian 99.2% | OVCAR-3 ovarian 93.7% | HS 578T breast 87.4% | NCI/ADR-RES ovarian 90.7% | T-47D breast 88% | BT-549 breast 99.2% | MDA-MB-435 melanoma 107% | SW-620 colon 85.9% | MCF7 breast 65.5% | HCT-116 colon 59.9% | HCC-2998 colon 103% | KM12 colon 91%

Cc1cc(=O)[nH]c(NN=C2CCCC2)n1
inactive: SR leukemia 103% | RPMI-8226 leukemia 107% | OVCAR-8 ovarian 112% | OVCAR-5 ovarian 99.4% | OVCAR-4 ovarian 114% | SK-OV-3 ovarian 103% | IGROV1 ovarian 107% | HS 578T breast 121% | NCI/ADR-RES ovarian 121% | T-47D breast 103% | BT-549 breast 122% | MDA-MB-435 melanoma 110% | SW-620 colon 111% | MCF7 breast 104% | HCT-116 colon 107% | KM12 colon 110%

CCCCCCCCCCCCCCCCC1CC(=O)OC1=O (configuration not stated)
inactive: SR leukemia 99.3% | RPMI-8226 leukemia 108% | OVCAR-8 ovarian 101% | OVCAR-5 ovarian 102% | OVCAR-4 ovarian 108% | SK-OV-3 ovarian 106% | OVCAR-3 ovarian 119% | HS 578T breast 106% | NCI/ADR-RES ovarian 113% | T-47D breast 97.4% | MDA-MB-435 melanoma 101% | SW-620 colon 105% | MCF7 breast 98.5% | HCC-2998 colon 114% | KM12 colon 108%
